Laboratory results from PubChem BioAssay (NCATS).
“And” between values parts separate entries of the source, which are not always exact repeats. Identical values can stand only once. Inconclusive results are not listed. The source made the active and inactive calls. Unless noted, calls follow the shape of the dose curve; as a rule, active = well fitted curve in either direction with a large enough effect (not every such curve was filed as active); inconclusive = small, poorly fitted or top-dose-only effect, or another doubt; inactive = flat fitted curve, though single readings scatter.

How the values were obtained:
[1] = target: Glucocorticoid receptor (Homo sapiens) (UniProt P04150); test: GR-GFP Redistribution (AID 450;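 active = compounds whose dose series gives a full or clear partial fitted curve of increased nuclear translocation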; also: potency is read from the fitted curve at half-maximal effect); conditions: U2OS GR-GFP nuclear translocation, laser cytometry, 2 h
Glucocorticoid receptor (Homo sapiens), sequence (P04150 whole entry, looked up, the tested form may be a part): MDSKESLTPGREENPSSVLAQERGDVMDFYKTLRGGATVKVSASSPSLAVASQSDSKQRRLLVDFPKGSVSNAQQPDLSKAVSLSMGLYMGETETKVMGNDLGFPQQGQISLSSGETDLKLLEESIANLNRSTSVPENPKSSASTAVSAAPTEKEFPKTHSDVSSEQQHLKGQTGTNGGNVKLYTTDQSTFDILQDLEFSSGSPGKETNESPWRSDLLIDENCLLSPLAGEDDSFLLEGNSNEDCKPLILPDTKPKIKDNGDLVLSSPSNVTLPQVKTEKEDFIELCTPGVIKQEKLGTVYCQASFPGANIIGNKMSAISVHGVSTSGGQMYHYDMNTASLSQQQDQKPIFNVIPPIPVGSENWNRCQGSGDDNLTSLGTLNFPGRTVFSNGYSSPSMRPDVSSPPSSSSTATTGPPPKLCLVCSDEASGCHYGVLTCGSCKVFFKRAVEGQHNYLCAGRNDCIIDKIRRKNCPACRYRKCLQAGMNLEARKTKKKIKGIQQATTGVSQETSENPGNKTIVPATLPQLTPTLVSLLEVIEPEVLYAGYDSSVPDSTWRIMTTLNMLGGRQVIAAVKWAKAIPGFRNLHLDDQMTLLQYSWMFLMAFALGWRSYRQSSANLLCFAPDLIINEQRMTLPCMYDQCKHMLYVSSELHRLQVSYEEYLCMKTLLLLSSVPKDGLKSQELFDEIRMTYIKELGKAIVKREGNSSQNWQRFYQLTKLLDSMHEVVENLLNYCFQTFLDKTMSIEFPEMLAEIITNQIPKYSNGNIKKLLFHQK

[2] = Stat Signaling Pathway (AID 446); conditions: ME-180 SIE beta-lactamase reporter, IL-6 stimulated, 5 h;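 also: ME-180 cervical cancer cells given 40 pM IL-6 alongside compound; SIE-controlled beta-lactamase reporter measured as 460/530 nm FRET emission ratio; % is scaled to controls: 0 for no effect and ±100 for the full control effect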
Procedure, shortened: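 Reporter line: ME-180 cervical carcinoma, SIE-beta-lactamase. Treatment: compound with 40 pM IL-6, 5 hrs, 37 C, in low-serum OPTI-MEM with 10 mM HEPES pH 7.3. Detection: 460/530 nm fluorescence.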

[3] = target: Glucocorticoid receptor (Homo sapiens) (UniProt P04150); test: GR-EFC Redistribution (AID 451; calls by dose curve; also: potency is read from the fitted curve at half-maximal effect); conditions: CHO-K1 GR-EFC translocation, beta-gal luminescence, 2 h
Procedure, shortened: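 Translocation of GR-ED fusion to nuclear EA restores b-gal, read by luminescence after 1 h room-temperature detection. Engineered CHO-K1 biosensor cells, 1,000/well, exposed 2 h at 37 C to titrations up to 46 uM final.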

[4] = target: Mitogen-activated protein kinase 10 (Mus musculus) (UniProt Q61831); test: JNK3 AlphaScreen Assay (AID 530); conditions: JNK3 lysate, c-Jun phosphorylation; series mostly up to 57.1 µM;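 also: kinase came from lysate of stimulated human HepG2 cells; signal reports phosphorylation of biotinylated GST-cJun 1-79 at Ser73 with 10 µM ATP; % is scaled to controls: 0 for no effect and ±100 for the full control effect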
Procedure, shortened: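 Room-temperature AlphaScreen kinase assay; pre-activated HepG2 lysate as JNK3 source, biotin-GST-cJun(1-79) substrate, 10 uM ATP, compound 15 min preincubation.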

[5] = target: 3',5'-cyclic-AMP phosphodiesterase 4B (Homo sapiens) (UniProt Q07343); test: qHTS Assay for Inhibitors of PDE-IV (AID 607; active = well fitted activation curve with a large enough effect in the main read-out, with a control signal flat, not every such curve was filed as active; also: % of control where 0% means no effect); conditions: HEK293 ACTOne CNG channel cells, membrane potential fluorescence; series mostly up to 22.9 µM
3',5'-cyclic-AMP phosphodiesterase 4B (Homo sapiens), sequence (Q07343 whole entry, looked up): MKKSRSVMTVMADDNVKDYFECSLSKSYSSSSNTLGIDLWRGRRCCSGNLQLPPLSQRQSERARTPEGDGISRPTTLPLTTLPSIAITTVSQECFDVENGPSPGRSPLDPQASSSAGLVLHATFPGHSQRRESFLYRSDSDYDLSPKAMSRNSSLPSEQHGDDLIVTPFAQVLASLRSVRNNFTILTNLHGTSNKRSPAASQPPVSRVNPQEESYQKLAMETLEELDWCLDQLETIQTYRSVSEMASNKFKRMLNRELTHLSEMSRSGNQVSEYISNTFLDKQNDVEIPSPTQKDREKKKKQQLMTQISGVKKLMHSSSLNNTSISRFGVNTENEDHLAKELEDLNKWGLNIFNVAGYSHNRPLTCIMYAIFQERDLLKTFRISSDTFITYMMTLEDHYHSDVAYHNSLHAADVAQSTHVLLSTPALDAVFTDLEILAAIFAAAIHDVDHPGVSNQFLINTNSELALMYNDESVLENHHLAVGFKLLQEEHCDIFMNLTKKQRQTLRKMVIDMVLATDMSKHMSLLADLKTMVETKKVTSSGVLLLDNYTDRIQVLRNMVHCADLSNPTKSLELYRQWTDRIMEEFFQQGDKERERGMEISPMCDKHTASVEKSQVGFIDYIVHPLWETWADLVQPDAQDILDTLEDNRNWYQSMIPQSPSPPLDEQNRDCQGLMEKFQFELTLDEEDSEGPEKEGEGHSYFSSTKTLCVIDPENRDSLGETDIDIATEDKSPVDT
Procedure, shortened: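 Cell-based read-out of cAMP via a modified cyclic nucleotide-gated channel and membrane potential dye (535/590 nm) in HEK293 cells expressing PDE4 endogenously. Compounds tested up to 22.9 uM final; 100 uM RO 20-1724 reference.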

[6] = Cell Viability - N2a (AID 540; active = well fitted curve in the direction sought with a large enough effect; an effect the other way counts as inactive or inconclusive;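 also: plate controls were DMSO alone for no effect and tamoxifen control for full effect; nearly all actives have a fitted effect of over 45% in size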); conditions: N2a mouse neuroblastoma cell viability; activity change, negative = cytotoxicity: at 92.2 µM (top of the series)
Procedure, shortened: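 Mouse neuroblastoma N2a cells (1500/well) were preincubated 5 hr at 37 °C, then exposed to compounds for 40 hr at 37 °C in complete medium. Viability was read as intracellular ATP by CellTiter-Glo luminescence; AC50 from Hill fits.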

[7] = Cell Viability - NIH 3T3 (AID 541; active = well fitted curve in the direction sought with a large enough effect; an effect the other way counts as inactive or inconclusive;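 also: plate controls were DMSO alone for no effect and tamoxifen positive control for full effect; nearly all actives have a fitted effect of over 25% in size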); conditions: NIH 3T3 cell viability, qHTS; activity change, negative = cytotoxicity: at 92.2 µM (top of the series)
Procedure, shortened: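 NIH 3T3 mouse embryo fibroblasts (1000 cells/well) were plated in complete medium and treated with compound for 40 hr at 37 °C. Viability was read as intracellular ATP by CellTiter-Glo luminescence; AC50 values came from Hill-equation fits of concentration-response data.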

[8] = Cell Viability - HUV-EC-C (AID 542; active = well fitted curve in the direction sought with a large enough effect; an effect the other way counts as inactive or inconclusive; also: % is scaled to controls: 0 for no effect and ±100 for the full control effect; nearly all actives have a fitted effect of over 35% in size); conditions: HUV-EC-C endothelial cell viability, qHTS; series mostly up to 92.2 µM
Procedure, shortened: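 HUV-EC-C normal human vascular endothelial cells, 1000 cells/well, pre-incubated 5 hr at 37 °C, then exposed to compounds for 40 hr at 37 °C in complete medium. Viability measured as intracellular ATP by CellTiter-Glo luminescence; AC50 from Hill fits.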

[9] = Cell Viability - SH-SY5Y (AID 544; active = well fitted curve in the direction sought with a large enough effect; an effect the other way counts as inactive or inconclusive; also: nearly all actives have a fitted effect of over 55% in size); conditions: SH-SY5Y neuroblastoma cell viability; series mostly up to 92.2 µM
Procedure, shortened: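 Human neuroblastoma SH-SY5Y cells (1500/well) in complete medium were exposed to compounds for 40 hr at 37 °C; intracellular ATP was then quantified by CellTiter-Glo luminescence after 20 min at room temperature. AC50 came from Hill-equation concentration-response fits.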

[10] = Cell Viability - Renal Proximal Tubule (AID 545; active = well fitted curve in the direction sought with a large enough effect; an effect the other way counts as inactive or inconclusive; also: nearly all actives have a fitted effect of over 40% in size); conditions: renal proximal tubule cells viability, primary cells of rat origin; series mostly up to 91.7 µM
Procedure, shortened: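 Rat kidney proximal tubule cells, freshly isolated; 1000 cells/well, 5 hr settle, compound 40 hr 37 °C. CellTiter-Glo 20 min RT, luminescence read. AC50 by standard Hill fit.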

[11] = Cell Viability - Mesenchymal (AID 546; active = well fitted curve in the direction sought with a large enough effect; an effect the other way counts as inactive or inconclusive;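 also: cells exposed to compound for 40 hours before reading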); conditions: mesenchymal cells viability, qHTS; series mostly up to 91.7 µM
Procedure, shortened: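 AC50 values reflect the drop in intracellular ATP in a human kidney mesenchymal line derived from normal glomeruli. Treatment lasts 40 hr at 37 °C in complete medium, and the signal comes from CellTiter-Glo luminescence.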

[12] = Cellular Toxicity (caspase-3) HepG2 (AID 654; active = well fitted curve in the direction sought with a large enough effect; an effect the other way counts as inactive or inconclusive;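 also: cells exposed to compound for 16 hours before reading; 0% = DMSO alone and 100% = caspase signal from 100 µM tamoxifen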); conditions: HepG2 caspase-3 activation, luminescence; series mostly up to 92.2 µM
Procedure, shortened: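 HepG2 cells (1500/well) in complete medium were treated with compounds for 16 hr at 37 °C. Caspase-3/7 activity was then read as luminescence from peptide-aminoluciferin cleavage. AC50 came from Hill fits, normalized to DMSO and 100 uM tamoxifen.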

[13] = Cellular Toxicity (caspase-3) Jurkat (AID 655; active = well fitted curve in the direction sought with a large enough effect; an effect the other way counts as inactive or inconclusive;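 also: cells exposed to compound for 16 h at 37 °C before reading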); conditions: Jurkat caspase-3 activation, luminescence; series mostly up to 92.2 µM
Procedure, shortened: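 Luminescent caspase-3/7 readout (aminoluciferin substrate cleavage) in human T-cell leukemia Jurkat cells after 16 hr compound exposure. Concentration-response normalized to DMSO and 100 uM tamoxifen; AC50 by standard Hill equation.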

[14] = Cellular Toxicity (caspase-3) HUV-EC-C (AID 656; active = well fitted curve in the direction sought with a large enough effect; an effect the other way counts as inactive or inconclusive); conditions: HUV-EC-C cells, caspase-3 activation (apoptosis), vehicle = 0, 100 µM tamoxifen = 100%; series mostly up to 92.2 µM
Procedure, shortened: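 Luminescent caspase-3/7 activation (aminoluciferin substrate cleavage) in HUV-EC-C cells after 16 hr compound exposure, 37°C. Signal normalized to DMSO basal and 100 uM tamoxifen as 100%; AC50 from concentration-response fitted with the Hill equation.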

[15] = Cellular Toxicity (caspase-3) BJ (AID 658; active = well fitted curve in the direction sought with a large enough effect; an effect the other way counts as inactive or inconclusive;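 also: 0% = DMSO basal and 100% = 10 µM staurosporine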); conditions: BJ fibroblasts, luminescence, normalized: DMSO 0%, staurosporine 100%; series mostly up to 91.7 µM
Procedure, shortened: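 Readout: Caspase-Glo 3/7 luminescence increase in BJ cells after 16 hr treatment at 37 °C. Staurosporine and tamoxifen served as positive controls; AC50 values came from Hill modelling of data normalized to DMSO and 10 uM staurosporine.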

[16] = Cellular Toxicity (caspase-3) MRC-5 (AID 659; active = well fitted curve in the direction sought with a large enough effect; an effect the other way counts as inactive or inconclusive;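 also: 0% = DMSO basal and 100% = 10 µM staurosporine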); conditions: MRC-5 cells, luminescence; Potency: caspase-3 activation; series mostly up to 91.7 µM
Procedure, shortened: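 Concentration-dependent caspase 3/7 activation is measured in human normal lung fibroblasts (MRC-5) following 16-hour treatment. AC50 values come from standard Hill-equation modeling of luminescence normalized to DMSO and 10 uM staurosporine.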

[17] = Cellular Toxicity (caspase-3) Mesangial (AID 660; active = well fitted curve in the direction sought with a large enough effect; an effect the other way counts as inactive or inconclusive;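 also: cells exposed to compound for 16 h before the caspase read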); conditions: mesangial cells, normalized: DMSO 0%, 100 µM tamoxifen 100%; series mostly up to 91.7 µM
Procedure, shortened: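 Human renal glomerular mesangial cells (1000/well) were treated with compounds for 16 h at 37 °C in complete medium, then caspase 3/7 activity was read by Caspase-Glo luminescence. Data were normalized to DMSO and 100 uM tamoxifen; AC50 from Hill fits.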

[18] = Cellular Toxicity (caspase-3) SK-N-SH (AID 661; active = well fitted curve in the direction sought with a large enough effect; an effect the other way counts as inactive or inconclusive;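 also: 0% = DMSO basal and 100% = 10 µM staurosporine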); conditions: SK-N-SH caspase-3 activation, qHTS, DMSO as zero, staurosporine as full; series mostly up to 91.7 µM
Procedure, shortened: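 SK-N-SH human neuroblastoma cells (1500/well) were treated with compounds for 16 hr at 37 °C in complete medium; caspase 3/7 activity was read by Caspase-Glo luminescence. AC50 came from Hill fits of data normalized to DMSO and 10 uM staurosporine.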

[19] = Cellular Toxicity (caspase-3) H-4-II-E (AID 663; active = well fitted curve in the direction sought with a large enough effect; an effect the other way counts as inactive or inconclusive;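 also: cells exposed to compound for 16 hr before readout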); conditions: H-4-II-E rat hepatoma, scaled: DMSO 0%, 100 µM tamoxifen 100%; series mostly up to 92.2 µM
Procedure, shortened: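 Apoptosis induction is scored as increased luminescence from caspase 3/7 substrate cleavage in rat hepatoma H-4-II-E cells exposed to compound for 16 hr. Activity is scaled between DMSO and 100 uM tamoxifen.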

[20] = Cellular Toxicity (caspase-3) Hek293 (AID 664; active = well fitted curve in the direction sought with a large enough effect; an effect the other way counts as inactive or inconclusive;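 also: cells exposed to compound for 16 h at 37 °C before readout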); conditions: HEK293 caspase-3 activation, DMSO = 0%, 100 µM tamoxifen = 100%; series mostly up to 92.2 µM
Procedure, shortened: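 HEK293 cells were exposed to compounds in complete medium for 16 hr at 37 °C, then caspase-3/7 activity was read by Caspase-Glo 3/7 luminescence after 20 min at room temperature. Data normalized to DMSO and 100 uM tamoxifen; AC50 from Hill fits.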

CC1=C(/C=C/C(C)=C/C=C/C(C)=C/C(=O)O)C(C)(C)CCC1
inactive: Potency [1] > 20.6 µM

CC(COc1ccccc1)NC(C)C(O)c1ccc(O)cc1 (centres undefined)
inactive: activity, negative = inhibition ([2]; at 17.2 µM (top of the series)) 20.7% | Potency [1] > 20.6 µM

C#CCN(C)Cc1ccccc1
inactive: activity, negative = inhibition ([2]; at 17.2 µM (top of the series)) 8.61% and -2.46% | Potency [1] > 46 µM and > 20.6 µM | Potency [3] > 46 µM and > 20.6 µM | Potency [4] | outcome [5]

C[C@@H]1C[C@H]2[C@@H]3C[C@H](F)C4=CC(=O)C=C[C@]4(C)[C@@]3(F)[C@@H](O)C[C@]2(C)[C@@]1(O)C(=O)CO
inactive: activity, negative = inhibition ([2]; at 17.2 µM (top of the series)) -0.0687%

CN(C)CCCN1c2ccccc2Sc2ccc(Cl)cc21
inactive: activity, negative = inhibition ([2]; at 17.2 µM (top of the series)) -1.56% and 4.13% | activity, negative = inhibition ([2]; at 38 µM (top of the series)) -20.2% | Potency [1] > 20.6 µM | Potency [3] > 46 µM and > 20.6 µM | Potency [4] | outcome [5]

NS(=O)(=O)c1cc2c(cc1C(F)(F)F)NC(Cc1ccccc1)NS2(=O)=O (centres undefined)
inactive: activity, negative = inhibition ([2]; at 17.2 µM (top of the series)) 1.32%

O=c1cc(CO)occ1O
inactive: Potency [1] > 46 µM | Potency [3] > 46 µM | Potency [4]

COc1ccc2c(c1)C(=O)N(CCc1ccc(S(=O)(=O)NC(=O)NC3CCCCC3)cc1)C(=O)C2(C)C
inactive: activity, negative = inhibition ([2]; at 17.2 µM (top of the series)) -7.41% | Potency [1] > 20.6 µM | Potency [3] > 20.6 µM | Potency [4] | outcome [5]

CC[C@H]1CN2CCc3cc(OC)c(OC)cc3[C@@H]2C[C@@H]1C[C@H]1NCCc2cc(OC)c(OC)cc21
inactive: Potency [1] > 20.6 µM

CCCCOC(=O)c1ccc(O)cc1
inactive: activity, negative = inhibition ([2]; at 17.2 µM (top of the series)) -9.98% | Potency [1] > 20.6 µM | Potency [3] > 20.6 µM | Potency [4] | activity change, negative = cytotoxicity [6] 2.23% | Potency [7] | Potency [8] | Potency [9] | Potency [10] | outcome [11] | outcome [5] | Potency [12] | Potency [13] | outcome [14] | outcome [15] | Potency [16] | outcome [17] | outcome [18] | outcome [19] | outcome [20]

Nc1ncnc2c1ncn2[C@@H]1O[C@H](CO)[C@@H](O)[C@H]1O
inactive: Potency [1] > 20.6 µM

CCC(=O)c1ccc(O)cc1
inactive: Potency [1] > 20.6 µM

CN(C)CCN(Cc1ccccc1)c1ccccn1
inactive: Potency [1] > 20.6 µM

CN(C)CCOC(C)(c1ccccc1)c1ccccn1 (centres undefined)
inactive: activity, negative = inhibition ([2]; at 17.2 µM (top of the series)) 5.21%
